Wnt bcat act – Wnt/beta-catenin pathway activators, primary screen, cell-based, plate reader, single point; Wnt/beta-catenin reporter cell assay, activator; activation, % at 9.35 µM; actives 1.2% (n = 300,000); in the data active means activation above about 30%, passing the limit was not always enough; inconclusive means no clear call, values can overlap the other calls
Glyco luc inh – increase of ERlucT glycosylation luciferase signal, primary screen, N-linked glycosylation inhibitor project, D54 ERlucT cells, luminescence, set 2; reporter increase, % at 12.5 µM; actives 0.23% (n = 360,000); D54 ERlucT glycosylation luciferase reporter, 24 h; percent of 100 nM tunicamycin response; AID 588692, 2011;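 active means mean luciferase reporter signal, scaled so untreated is 0 and the glycosylation-blocking control 100, at or above a set limit in every replicate; inconclusive means mean reaches the limit but not every replicate does; inactive means mean below the limit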;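 further: luciferase carries N-glycosylation sites so blocking glycosylation raises the light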
MITF act – activators of MITF-driven TRPM1 promoter reporter, primary screen, cell-based, SK-MEL-5, luciferase, single point | SK-MEL-5 TRPM1-promoter luciferase, 24 h; % of positive control, neutral wells = 0 | activation, % at 12.5 µM | actives 0.75% (n = 300,000) | AID 588334, 2011;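 active means mean activation of at least 80% with every replicate also reaching 80%; inconclusive means mean reaches 80% but some replicate falls short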
TRPM1 prom inh – inhibitors of MITF-dependent TRPM1 promoter reporter, primary screen, cell-based, SK-MEL-5, single point, luciferase. inhibition, % at 12.5 µM. SK-MEL-5 TRPM1 promoter luciferase, 24 h. actives 0.83% (n = 330,000);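 active means mean inhibition across replicates of 60% or more, whatever share of single replicates reaches that level; inconclusive means some that reach 60%, reason not given; inactive means mean inhibition across replicates below 60%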
PfHsp90 set2 – growth inhibition of PfHsp90-expressing yeast, primary screen, antimalarial PfHsp90 inhibitor project, S. cerevisiae, BacTiter-Glo luminescence, single point, set 2; BacTiter-Glo ATP, 48 h; yeast lacking PDR1 and PDR3 efflux regulators; inhibition, % at 9.4 µM; actives 0.32% (n = 310,000);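 active means every replicate shows inhibition above about 80%, whatever the replicate mean, limit read from the data; inconclusive means mean inhibition reaches the set limit but some replicate falls short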
NSD2 inh – NSD2 histone methyltransferase inhibitors, primary screen, biochemical, AlphaScreen, single concentration, set 2; Histone-lysine N-methyltransferase NSD2 (Homo sapiens), O96028; NSD2 peptide methylation, 120 min; inhibition, % at 12.5 µM; actives 0.54% (n = 310,000); in the data active means inhibition above about 50%
Of the large screens only hits and unclear results are named; the others gave an inactive call. Only some compounds are listed: those with a hit (about 2.9% of all), similar ones and a draw of the others.

CC1CN(C(=S)SCCN2Cc3ccccc3C2=O)CC(C)O1 (stereo unspecified)	none
CCCc1ccc2oc(C(=O)N3CCC(COC)C3)c(C)c2c1 (stereo unspecified)	MITF act 103.0
Cc1ccc2oc3ccccc3c(=O)c2c1	MITF act 101 (no result: NSD2 inh)
Cc1ccc(NC(=O)C2C3/C=C\CCCCC32)cc1 (stereo unspecified)	MITF act 94
O=C(NNC1=C(C(=O)C(F)(F)F)CCC1)c1ccc(Cl)cc1	PfHsp90 set2 122
c1ccc(C[C@H]2CN=C(Nc3ccccc3)N2CC2CCCC2)cc1	none (no result: Glyco luc inh, MITF act, TRPM1 prom inh, PfHsp90 set2, NSD2 inh)
O=c1[nH]c(Nc2ccccc2)cc2ccccc12	NSD2 inh 81.8 (no result: Wnt bcat act)
Cc1nn(C)c(C(=O)N/N=C/c2ccc(Br)cc2)c1Cl	none (no result: NSD2 inh)
COc1ccc(-c2cc(C(=O)NC3CCCCC3)no2)cc1OC	none
COc1ccc(-n2cc(-c3ccccc3)[n+]3c2CCCCC3)cc1	none
Cc1cccc(NC(=O)c2cc(-c3cc(Cl)ccc3O)n[nH]2)c1	MITF act 108 (no result: Wnt bcat act, NSD2 inh)
Cc1ccc(NCc2nc3ccccc3n2C)c(C)c1	Wnt bcat act 40
O=C(NCc1cccnc1)/C(=C\c1ccc(-c2cccc(Cl)c2)o1)S(=O)(=O)c1ccccc1	TRPM1 prom inh 90 (no result: Wnt bcat act)
Cc1ccc2c(COC(=O)c3ccccc3Cl)cc(=O)oc2c1	MITF act 181
COc1cc(NC(=O)CSCC(=O)Nc2cc(OC)cc(OC)c2)cc(OC)c1	none (no result: Wnt bcat act, Glyco luc inh, MITF act, TRPM1 prom inh, PfHsp90 set2)
O=C(Nc1ccc(NC(=O)c2ccco2)nc1)c1cccnc1	none
O=C(c1ccc2nc(-c3ccco3)c(-c3ccco3)nc2c1)N1CCN(c2ccccc2)CC1	none (no result: Wnt bcat act)
CC(=O)N(C)C1=C(O)c2ccccc2C(=O)C1=O	none (no result: Wnt bcat act)
Cc1cccc(NC(=O)Nc2ccccn2)c1C	none
O=C(NCCc1ccccc1)c1cnc2ccccc2n1	Wnt bcat act 45, MITF act 85
COc1cc(NC(=O)Cc2ccccc2)nc(OC)n1	none (no result: Wnt bcat act)
O=C(Nc1ccc(NC(=O)C2CC2)cn1)c1ccccc1Cl	Wnt bcat act 37
Cc1ccc(NC(=O)c2ccccn2)c(Br)c1	Wnt bcat act 36.7
Cc1cccc(OCCCN2CCC(C(O)(c3ccccc3)c3ccccc3)CC2)c1	none (no result: Glyco luc inh, MITF act, TRPM1 prom inh, PfHsp90 set2, NSD2 inh)
Cc1ccc(C(=O)Cn2nnc(-c3cccs3)n2)cc1	Wnt bcat act 40 (no result: NSD2 inh)
CCOc1ccc(CCNC(=O)COC(=O)c2cccc(N(C)C)c2)cc1OCC	Wnt bcat act 51
Oc1ccc(/C=C/c2ccc3ccccc3n2)cc1	TRPM1 prom inh 70
Cc1c(C(=O)NC(=S)NCc2cccnc2)cccc1[N+](=O)[O-]	none
O=C1c2ccccc2C(=O)c2c1ncn2-c1ccccc1	TRPM1 prom inh 61
Cc1cc(C(=O)Nc2ccc(Br)cc2)cs1	Wnt bcat act 45
Cc1ccc(NC(=O)/C(Cl)=C\c2ccccc2)cc1	none
O=C(CCl)Nc1ccc(-c2ccccc2)cc1	TRPM1 prom inh 65
COc1ccc(-c2nc(C(N)=O)c3[nH]c(=O)n(-c4cccc(Cl)c4)c3n2)cc1OC	Glyco luc inh 36 (no result: Wnt bcat act)
COc1ccc(C)cc1Nc1nc(N)c2cc(OC)c(OC)cc2n1	TRPM1 prom inh 74 (no result: Wnt bcat act)
C/C(=N\NC(=O)c1ccccc1)c1ccccc1F	Wnt bcat act 56.8 (no result: PfHsp90 set2)
O=C(N[C@@H](Cc1cccnc1)C(=O)N1CCC[C@H]1C(=O)NC1CCCC1)c1ccc(Cl)c(Cl)c1	none (no result: Glyco luc inh, MITF act, TRPM1 prom inh, PfHsp90 set2, NSD2 inh)
Cc1cc(NS(=O)(=O)c2ccc(NC(=O)CSc3nnc(-c4ccccn4)n3Cc3ccco3)cc2)nc(C)n1	none (no result: Wnt bcat act, Glyco luc inh, MITF act, TRPM1 prom inh, PfHsp90 set2)
COC(=O)c1ccc2c(c1)C(C)(C)C(/C=C/c1ccc(OC)c(OC)c1OC)=[N+]2C	TRPM1 prom inh 101 (no result: Wnt bcat act)
O=C(c1c(O)cc(O)cc1O)C1c2c(cc(O)c3c2O[C@H](c2ccc(O)cc2)[C@@H](O)C3)OC1c1ccc(O)cc1 (stereo partly specified)	none (no result: NSD2 inh)
Cc1ccc(OCCCCNC(C)(C)C)c([N+](=O)[O-])c1	none (no result: Wnt bcat act)
COc1ccc(OC)c(-c2nnc3n2N=C(c2ccc(OC)c(OCC4CC4)c2)CS3)c1	TRPM1 prom inh 65 (no result: Wnt bcat act, NSD2 inh)
O=C1CSC(=S)N1N=Cc1ccccc1O	none
COc1ccc(-c2cc3ccc(OC)cc3cn2)cc1	none (no result: NSD2 inh)
Nc1nc2n[nH]nc2c(=O)[nH]1	TRPM1 prom inh 65 (no result: NSD2 inh)
Cc1sc(NC(=O)Nc2ccccc2)c(C(N)=O)c1C	Wnt bcat act 33.0
Cc1ccc(N=C2NC(=O)CS2)cc1	none (no result: Wnt bcat act, NSD2 inh)
Cc1nc(N)sc1-c1csc(Nc2cccc(O)c2)n1	none
O=[N+]([O-])c1ccc(-c2nn(-c3ccccc3)cc2/C=N/n2c(-c3ccncc3)n[nH]c2=S)cc1	none (no result: MITF act)
CCCCOC(=O)c1ccc(NC(C)=O)cc1	none (no result: MITF act)
O=C(Nc1cccc([N+](=O)[O-])c1)NC1CCCCCCC1	MITF act 91.4
Nc1nc(-c2ccccc2)cc(-c2ccccc2O)n1	Glyco luc inh 35 (no result: Wnt bcat act, NSD2 inh)
COc1ccc(S(=O)(=O)N(C(C)=O)c2ccc(OC(C)=O)c3ccccc23)cc1[N+](=O)[O-]	TRPM1 prom inh 71
O=C1C=C(c2cc3ccccc3s2)CCC1	MITF act 106 (no result: NSD2 inh)
O=C(NC1CCCCC1)c1ccc([N+](=O)[O-])o1	Glyco luc inh 41 (no result: Wnt bcat act)
CCCCCCCCN1C(=O)[C@@H](CC(=O)NCCCOCCCC)C[C@@]2(C(=O)OC)C1=C[C@H](C1CCCC1)O[C@@H]2C	none (no result: Glyco luc inh, MITF act, TRPM1 prom inh, PfHsp90 set2, NSD2 inh)
Cc1cccc(NC(=O)C2CCN(c3ncccn3)CC2)c1C	none (no result: Wnt bcat act, Glyco luc inh, MITF act, TRPM1 prom inh, PfHsp90 set2)
COC(=O)c1ccc2c(c1)C(C)(C)C(/C=C/c1ccc(O)cc1)=[N+]2C	TRPM1 prom inh 106 (no result: Wnt bcat act)
CC(C)C[C@H]1COc2cccc(N3CCN(Cc4ccccc4F)CC3)c2S(=O)(=O)N1	none (no result: Glyco luc inh, MITF act, TRPM1 prom inh, PfHsp90 set2, NSD2 inh)
NS(=O)(=O)c1ccc(NC(=O)COC(=O)COc2ccc(Cl)cc2)cc1	none
COc1ccc(NC(=O)c2ccc(NC(=O)c3cccs3)cc2)cc1	none (no result: Glyco luc inh)
O=C(CSc1nnc(-c2ccccc2)n1Cc1ccco1)Nc1ccc(Oc2ccccc2)cc1	none (no result: Wnt bcat act, Glyco luc inh, MITF act, TRPM1 prom inh, PfHsp90 set2)
Cc1nn(-c2ccccc2)c2sc(C(=O)N3CCC4(CC3)OCCO4)cc12	none (no result: Wnt bcat act, Glyco luc inh, MITF act, TRPM1 prom inh, PfHsp90 set2)

Screens as filed in PubChem BioAssay.
